Our source for the growth values is PubChem BioAssay (NCI).

Among the test systems are NCI-H23 lung; NCI-H226 lung; NCI-H322M lung; HOP-62 NSCLC; NCI-H460 lung; HOP-92 NSCLC; NCI-H522 lung; A549/ATCC NSCLC; 786-0 renal; COLO 205 colon; DU-145 prostate; K-562 leukemia; MALME-3M melanoma; RXF 393 renal; SF-268 CNS; SF-295 CNS; SF-539 CNS; UACC-257 melanoma; M14 melanoma; MDA-MB-231 breast.
Holding throughout (test): NCI-60 one-dose screen, 48 h (100 = growth as untreated, 0 = no growth, -100 = all killed)
Settings in all cases: 10 µM unless noted

Molecules are shown by their SMILES. About 83,000 compounds went through this panel and 20% of them were active in at least one assay; those are over-represented in the sample as a whole.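 The test compound was applied at a single concentration to cells in 96-well plates for 48 hours, and percent growth was recorded.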 A number with no mark means an inactive call. Calls of active or inactive are those of the source. Rule for the calls: active = growth percent below 10; inactive = the rest.

For `O=[N+]([O-])C=C(c1ccccc1)c1ccccc1`, the growth in the experiment with NCI-H23 lung was 81.9%; in the experiment with NCI-H226 lung it was 88.6%; in the experiment on NCI-H322M lung, 88%; in the experiment on HOP-62 NSCLC it was 73.7%; in the experiment on NCI-H460 lung, 88.4%; in the experiment on HOP-92 NSCLC, 63.9%. Also, the growth in the experiment on NCI-H522 lung was 72.7%; with A549/ATCC NSCLC it was 79.5%; in the experiment on 786-0 renal, 89.2%; in the experiment on COLO 205 colon, 114%; with DU-145 prostate, 87.7%; with K-562 leukemia, 29.4%. The growth in the experiment on MALME-3M melanoma is 80.2%; in the experiment on RXF 393 renal it was 78.5%; with SF-268 CNS, 85.7%; with SF-295 CNS, 89.3%; with SF-539 CNS, 88.2%; in the experiment with UACC-257 melanoma it was 84%. Moreover, the growth in the experiment on M14 melanoma is 79.4%.
Take `CCCC[n+]1c(/C=C\c2c(OC)cc(OC)cc2OC)ccc2ccccc21`: the growth with NCI-H23 lung was -4.06% (active); in the experiment on NCI-H226 lung it was 9.84% (active); in the experiment on NCI-H322M lung, 4.8% (active); in the experiment with HOP-62 NSCLC, 13.8%; with NCI-H460 lung, -43.2% (active); in the experiment on HOP-92 NSCLC it was -20% (active). The growth with NCI-H522 lung was -73.4% (active); with A549/ATCC NSCLC, -22.9% (active); in the experiment with 786-0 renal, 21.5%; with COLO 205 colon, -53.3% (active); with DU-145 prostate, 23%; in the experiment with K-562 leukemia, 0.911% (active). In addition, the growth in the experiment on MALME-3M melanoma was 13%; in the experiment with MDA-MB-231 breast it was -15.1% (active); in the experiment on SF-268 CNS, 22%; in the experiment with SF-295 CNS, -74.7% (active); in the experiment on SF-539 CNS, 10.3%; with UACC-257 melanoma it was -41.5% (active). The growth with M14 melanoma is 9% (active).
On to `COc1cc(OC)c(/C=C/c2c3ccccc3cc[n+]2C)c(OC)c1`, for which the growth with NCI-H23 lung was 17.3%; in the experiment on NCI-H226 lung, 33.3%; in the experiment on NCI-H322M lung, 32.9%; in the experiment with HOP-62 NSCLC it was 35.3%; in the experiment on NCI-H460 lung, 10.8%; in the experiment on HOP-92 NSCLC, 36.6%. Further, the growth in the experiment on NCI-H522 lung was -19.3% (active); in the experiment on A549/ATCC NSCLC it was 14.7%; in the experiment with 786-0 renal, 62.8%; with COLO 205 colon, -35.3% (active); in the experiment with DU-145 prostate it was 36.5%; in the experiment on K-562 leukemia, 5.35% (active). Moreover, the growth was 33.3% in the experiment with MALME-3M melanoma; 42.4% with MDA-MB-231 breast; 26.3% in the experiment with SF-268 CNS; -32.3% (active) with SF-295 CNS; 31.9% with SF-539 CNS; -16.7% (active) in the experiment on UACC-257 melanoma. In addition, in the experiment on M14 melanoma, the growth is 41.7%.
For `Cc1cc2nc(CC(=O)c3ccncc3)c(=O)[nH]c2cc1C`, the growth is 94.2% in the experiment with NCI-H23 lung; 87.4% in the experiment on NCI-H226 lung; 95.9% in the experiment with NCI-H322M lung; 95% in the experiment with HOP-62 NSCLC; 95.2% with NCI-H460 lung; 92.8% with HOP-92 NSCLC. In addition, the growth was 87.6% with NCI-H522 lung; 98.5% in the experiment on A549/ATCC NSCLC; 87.7% with 786-0 renal; 130% in the experiment on COLO 205 colon; 100% with DU-145 prostate; 91.1% in the experiment on K-562 leukemia. Besides, the growth in the experiment with MALME-3M melanoma is 109%; with RXF 393 renal, 96.4%; in the experiment on SF-268 CNS, 94.2%; in the experiment on SF-295 CNS, 92%; in the experiment on SF-539 CNS, 60.8%; in the experiment on UACC-257 melanoma, 107%. Besides, the growth in the experiment with M14 melanoma was 106%.
In the case of `CC1C(c2ccccc2)OCCN1C(=S)Nc1ccc(S(=O)(=O)N2CCCCC2)cc1` (configuration not stated), the growth in the experiment with NCI-H23 lung was 98.6%; in the experiment on NCI-H226 lung it was 91.6%; in the experiment with NCI-H322M lung, 108%; in the experiment on HOP-62 NSCLC, 109%; in the experiment with NCI-H460 lung, 104%; in the experiment on HOP-92 NSCLC, 78.2%. Further, the growth in the experiment with NCI-H522 lung is -34.1% (active); with A549/ATCC NSCLC, 102%; in the experiment on 786-0 renal, 109%; in the experiment on COLO 205 colon, 108%; in the experiment with DU-145 prostate, 104%; in the experiment on K-562 leukemia, 109%. The growth is 96.5% in the experiment with MALME-3M melanoma; 86% in the experiment with MDA-MB-231 breast; 95.5% with RXF 393 renal; 109% in the experiment with SF-268 CNS; 99.2% with SF-295 CNS; 91.5% with UACC-257 melanoma. Moreover, the growth in the experiment on M14 melanoma was 94.5%.
For `COc1cc(NC(=O)C2=C(C)NC(C)=C(C(=O)Nc3cc(OC)c(Cl)cc3OC)C2c2cccc([N+](=O)[O-])c2)c(OC)cc1Cl`, the growth in the experiment on NCI-H23 lung was 34.6%; in the experiment on NCI-H226 lung it was 45.7%; in the experiment on NCI-H322M lung, 46.3%; with HOP-62 NSCLC, 43.2%; with NCI-H460 lung it was 36.8%; in the experiment on HOP-92 NSCLC it was 13.2%. Also, the growth is 46.8% in the experiment with NCI-H522 lung; 35.7% with A549/ATCC NSCLC; 39% in the experiment with 786-0 renal; 50.5% with COLO 205 colon; 58.4% with DU-145 prostate; 33.4% in the experiment on K-562 leukemia. In addition, the growth in the experiment with MALME-3M melanoma was 37.5%; with RXF 393 renal it was 36.7%; in the experiment on SF-268 CNS, 39.3%; in the experiment with SF-295 CNS, 26.3%; in the experiment with SF-539 CNS, 31.8%; with UACC-257 melanoma it was 46.9%. The growth with M14 melanoma was 20.1%.
On to `Nc1nc(N)c2cc(Sc3cccc(C(F)(F)F)c3)ccc2n1`, for which the growth was 40.3% in the experiment with NCI-H23 lung; 57.6% in the experiment with NCI-H226 lung; 37.1% with NCI-H322M lung; 61.3% in the experiment on HOP-62 NSCLC; 14.9% with NCI-H460 lung; 28.5% in the experiment with HOP-92 NSCLC. Moreover, the growth with NCI-H522 lung was 35.4%; with A549/ATCC NSCLC, 12.7%; with 786-0 renal, 19.2%; in the experiment on COLO 205 colon, -75.9% (active); in the experiment on DU-145 prostate, 28.6%; in the experiment on K-562 leukemia, 8.39% (active). In addition, the growth is 31.5% in the experiment on MALME-3M melanoma; 45.3% with MDA-MB-231 breast; 42.8% with RXF 393 renal; 29.5% with SF-268 CNS; 28.6% with SF-539 CNS; 27.4% in the experiment on UACC-257 melanoma. Moreover, the growth with M14 melanoma was 13.6%.
In the case of `CCCCCCCCCCCC[N+]1(CCCCCCCCCCCC)CCCC(C)C1` (configuration not stated), the growth in the experiment on NCI-H23 lung was -91.9% (active); with NCI-H226 lung, -77% (active); with NCI-H322M lung, -85.9% (active); in the experiment with HOP-62 NSCLC, -96.3% (active); with NCI-H460 lung it was -90.7% (active); with HOP-92 NSCLC it was -86.5% (active). Also, the growth in the experiment with NCI-H522 lung is -90.1% (active); with A549/ATCC NSCLC it was -98.6% (active); in the experiment with 786-0 renal, -98.4% (active); in the experiment with COLO 205 colon, -98.8% (active); in the experiment with DU-145 prostate it was -83.8% (active); with K-562 leukemia, -79.1% (active). The growth with MALME-3M melanoma is -75.1% (active); in the experiment with MDA-MB-231 breast, -82.6% (active); in the experiment on SF-268 CNS it was -87.7% (active); with SF-295 CNS it was -77.1% (active); with SF-539 CNS, -99.6% (active); in the experiment on UACC-257 melanoma, -96.2% (active). In addition, the growth in the experiment with M14 melanoma was -97.3% (active).
